# Compounds with a hit are over-represented: about 8.1% of the library has one in this group of screens.
# MCF10A rerep: A quantitative high throughput screen for small molecules that induce DNA re-replication in MCF 10a normal breast cells; MCF 10A DNA re-replication, Hoechst nuclear intensity, 48 h; Potency, µM (titrated, usually from 46.1 µM), for the others: top-dose activity, positive = re-replication, usual class: activators; hit rate 2.9% among 350,000; AID 624296, 2012; note: % of control where 0% means no effect; nearly all actives have a fitted effect of over 50% in size
# KB-3-1 cytotox: qHTS assay for MDR1-selective chemotherapeutics: Primary screen using the parental adenocarcinoma cell KB-3-1; Potency, µM (top dose mostly 46.1 µM), usual class: cytotoxic; KB-3-1 viability, CellTiter-Glo ATP luminescence, 72 h; hit rate 1.4% among 400,000; AID 1347075, 2019; note: % is set by controls: 0 for no effect and ±100 for the full control effect; nearly all actives have a fitted effect of over 60% in size
#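 Using CellTiter-Glo luminescence, growth of non-resistant KB-3-1 adenocarcinoma cells is assessed 72 h after pin-tool compound addition at 37 °C. Normalized responses across the concentration series yield fitted curves.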
# ELG1 DNA repair: qHTS screen for small molecules that inhibit ELG1-dependent DNA repair in human embryonic kidney (HEK293T) cells expressing luciferase-tagged ELG1 | HEK293T ELG1-luciferase reporter, luminescence, 16 h; DNA damage induced by 5-fluorouridine | Potency, µM (top dose mostly 46.1 µM), for inactives: at the top dose activity change, negative = inhibition, hits mostly inhibitors | hit rate 2.3% among 330,000 | AID 504467, 2011; note: % is set by controls: 0 for no effect and ±100 for the full control effect; nearly all actives have a fitted effect of over 55% in size
#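 Luminescence from the luciferase reporter, measured 30 min after ONE-Glo reagent at room temperature, was the read-out. Beforehand, 2,000 cells per well were exposed for 16 hr at 37 °C to 5-fluorouridine together with compound or vehicle.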
# SW480 rereplic: A quantitative high throughput screen for small molecules that induce DNA re-replication in SW480 colon adenocarcinoma cells. Potency, µM (doses to about 46.1 µM), for inactives: top-dose re-replication activation, hits mostly activators. hit rate 1.8% among 340,000. SW480 DNA re-replication, Hoechst DNA content imaging, 48 h; note: % of control where 0% means no effect; nearly all actives have a fitted effect of over 55% in size
#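 Quantitative HTS format with DMSO vehicle controls; 48 hr drug incubation at 37 C, then 40 min Hoechst staining and scanning imager measurement at 405 nm excitation.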
# KB-V1 MDR tox: qHTS assay for MDR1-selective chemotherapeutics: Primary screen using the drug-selected MDR subline cells KB-V1; hit rate 3.4% among 400,000; KB-V1 MDR cells viability, CellTiter-Glo, 72 h; Potency, µM (series often up to 46.1 µM), most hits filed as cytotoxic; note: % is set by controls: 0 for no effect and ±100 for the full control effect; nearly all actives have a fitted effect of over 60% in size
#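 KB-V1, DMEM (no phenol red) + 10% FBS; cpd pin-transferred, titration series; 72 h, 37 degrees C; CellTiter-Glo, luminescence. Data normalized, curve-fit.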
# * = called active by the depositor; i = inactive; ? = inconclusive; . = not tested or not shown; ! = not active in a repeat; [ ] = dose if it differs, or a comment. Calls come from the whole dose curve; as a rule, active = well fitted curve in the direction sought with a large enough effect; inconclusive = small, poorly fitted or top-dose-only effect, or another doubt; inactive = no such curve, though single readings can be large; an effect the other way counts as inactive or inconclusive. Potency is the fitted concentration of half-maximal effect.
SMILES,MCF10A rerep,KB-3-1 cytotox,ELG1 DNA repair,SW480 rereplic,KB-V1 MDR tox
COc1ccc(-c2cc(C(=O)NCc3cccnc3)no2)cc1OC,-4%,i,?,-14%,21µM*
O=C(Cc1ccccc1)Nc1ccc2c(c1)OC1(CCCC1)O2,13%,i,?,-3%,?
COc1cccc(OC)c1C(=O)Nc1cc(C)nn1-c1nc2ccccc2[nH]1,?,15µM*,?,?,3.3µM*
O=C(Cn1ncc2c3ccccc3n(Cc3ccc(Cl)cc3)c2c1=O)NC1CCCCCC1,.,i,.,.,i
Cc1ccc(N=CC=C2OC(C)(C)C(C)(C)O2)cc1,16µM*,?,1%,0.82µM*,i
COc1ccc(S(=O)(=O)NC(C)C(=O)NCC2CCCO2)cc1OC (stereo not drawn),0%,i,5%,11%,?
Cc1ccc(C(=O)c2oc3ccccc3c2NC(=O)c2cc(-c3cc(C)ccc3O)n[nH]2)cc1,1.6µM*,?,?,?,?
CC(C(=O)NC(=O)NC1CCCCC1)N1CCN(c2ccccn2)CC1 (stereo not drawn),15%,i,?,-2%,?
O=C1NC(=S)S/C1=C\C=C\c1ccc([N+](=O)[O-])o1,30%,?,?,?,4.1µM*
COc1ccc(Cc2nnc(NC(=O)c3ccccc3[N+](=O)[O-])s2)cc1,23µM*,i,-1%,-75%,i
CCC(=O)Nc1nn(C)c2nc3c(C)cccc3cc12,6.5µM*,i,-18%,21µM*,i
O=C(Nc1cccc([N+](=O)[O-])c1)c1ccncc1,-1%,i,-10%,-3%,i
COC(=O)c1ccccc1NC(=O)N1c2ccccc2CC1C (stereo not drawn),?,i,-19%,-2%,23µM*
O=C(Cc1coc2cc3c(cc12)CCC3)NC1CCCCCCC1,7%,i,3%,5%,?
CCc1nc(C)cn1S(=O)(=O)c1cc(F)ccc1OC,-11%,i,0%,-3%,i
COC(=O)c1c(NC(=O)c2cccc(S(=O)(=O)N3CCN(C)CC3)c2)sc(C)c1C,21µM*,i,?,?,i
COc1ccc(C(C(=O)NC2CCCCC2)N(C(=O)c2ccccn2)c2cccnc2)cc1 (stereo not drawn),-3%,i,7%,?,i
O=C(Cc1ccccc1[N+](=O)[O-])N1CCN(c2ccc(F)cc2)CC1,9%,i,0%,12µM*,?
CCCN(CCC)c1nc(-c2ccccc2F)nc2ccccc12,.,i,.,.,i
CCC(=O)N(CC)C1=C(O)c2ccccc2C(=O)C1=O,?,i,-1%,?,i
CCC(C)(C)NC(=O)CN(CCc1cccc(C)c1)C(=O)c1csnn1,0%,i,-12%,0%,i
COc1cccc(OC)c1C(=O)OCC(=O)NCC1CCCCC1,.,i,.,.,i
CC(NC(=O)c1nn(C)c(=O)c2ccccc12)c1ccccc1 (stereo not drawn),-1%,i,0%,-7%,21µM*
CC(C)n1c(CN(C)Cc2ccccc2)nc2c1c(=O)n(C)c(=O)n2C,?,i,4.1µM*,-5%,?
FC(F)(F)c1nc2ccccc2n2c(-c3ccc(Cl)cc3)nnc12,13µM*,4.6µM*,?,26%,5.8µM*
SMILES,MCF10A rerep,KB-3-1 cytotox,ELG1 DNA repair,SW480 rereplic,KB-V1 MDR tox
CCCn1cc(S(=O)(=O)c2ccccc2)c(=O)c2cc(OCC)ccc21,4%,i,0%,-29%,i
COC(=O)Cn1cnc2c(nnn2-c2ccc(F)cc2)c1=O,1%,i,14%,-3%,i
CCn1c(CN2CCN(C)CC2)nc2cc(NC(=O)c3ccc([N+](=O)[O-])cc3)ccc21,.,i,.,.,?
COc1cccc(NC(=S)N(CCN(C)C)C(C)c2ccco2)c1 (stereo not drawn),-3%,i,-18%,.,?
CCOc1ccc(Cl)cc1C1=CC(=O)C[C@H](c2ccc(OC)cc2)C1,?,?,-12%,3.7µM*,4.6µM*
Cc1ccc(NC(=O)NCc2nc3ccccc3n2C)cc1,?,i,?,21µM*,i
CCS(=O)(=O)N1CCc2cc(C(=O)N3CCN(c4ccc(OC)cc4)CC3)ccc21,.,i,.,.,i
COc1cccc(/C=C/C(=O)NCCc2ccc(OC)c(OC)c2)c1,1%,i,-1%,-8%,?
CCOC(=O)N1CCC(N(CCCOC)C(=O)Nc2cccc(OC)c2)CC1,3%,i,-7%,-3%,i
O=C1CCCc2c1nc(-c1ccc([N+](=O)[O-])cc1)n2O,23µM*,i,0%,34%,i
Cc1ccc(NC(=O)CSC2=C(C#N)C(c3ccco3)CC(=O)N2)cc1 (stereo not drawn),14%,?,?,3%,?
CCOc1ccccc1NC(=O)CCN(c1ccc(C)cc1)S(=O)(=O)c1ccccc1,6%,?,5%,-1%,2.6µM*
CC(=O)Oc1c(I)cc(I)cc1C(=O)Nc1ccc(Cl)cc1,7.3µM*,23µM*,-17%,?,16µM*
CC1CCCN(C(=O)c2ccc3c(c2NCCO)C(=O)c2ccccc2C3=O)C1 (stereo not drawn),6%,i,?,-5%,4.6µM*
C=CCn1c(SCC(=O)N2CCOCC2)nc2sc(CC)cc2c1=O,-5%,i,?,-6%,4.6µM*
CCc1ccc2[nH]c3nc(C)cc(C)c3c(=O)c2c1,?,i,?,8%,6.5µM*
O=C(O)c1cccc(NC(=O)C23CC4CC(C2)CC(n2cnc(Cl)n2)(C4)C3)c1,1%,i,19%,-4%,?
COc1ccc(CNC(=O)C2CCC(CNS(=O)(=O)c3cccc4cccnc34)CC2)cc1 (stereo not drawn),-3%,i,-17%,2%,i
COc1ccc(C(=O)Nc2ccc(NC(=O)c3cccc(OC)c3)cn2)cc1,11%,i,-19%,7%,i
COC(=O)CSc1nc2ccccc2nc1SCC(=O)OC,23µM*,i,11%,18µM*,i
Cc1cccc(NC2=NC3(CCCCC3)N=C(N)N2)c1C,3%,i,-7%,-5%,i
Cc1nnc(SCC(=O)NC(=O)Nc2ccc3c(c2)OCCO3)s1,2%,i,?,0%,i
Cc1ccc(NC(=O)c2cc(C(=O)c3cc(Cl)ccc3O)cn(-c3ccc(C)cc3)c2=O)cc1,11%,?,26µM*,16%,18µM*

# Bioassay records: PubChem BioAssay, National Center for Advancing Translational Sciences (NCATS)
